# PubChem BioAssay AID651947 (Broad Institute, 2012)
# Entries with a potency or affinity are not part of this list. Results filed as inconclusive are left out. Unmarked numbers belong to inactive results.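 The calls were made as follows: active = luminescence drop in HepG2 cells whose fitted half-effect dose is at most twice the top valid dose; inconclusive = flat curve with 30 to 70% signal loss, or unreliable fit; inactive = the rest.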
# Assay: HepG2 hepatoma cell viability loss – plate reader, dry powder, cytotoxicity control, dose response (AID 651947)
# Settings: ATP luminescence (CellTiter-Glo), 48 h, stronger effect = lower value
structure (smiles),measurement,setting,value
Fc1cccc(-c2nnc(SCc3ccccn3)o2)c1,max activity,at 26 µM unless noted,26.1% [at 12 µM]
c1ccc(Cn2cc(CSc3nnc(-c4ccccc4)o3)nn2)cc1,max activity,at 26 µM unless noted,-41.8%
c1ccc(CSc2nnc(-c3ccncc3)o2)cc1,max activity,at 26 µM unless noted,-43.6% [at 0.38 µM]
Cc1ccc(-c2nnc(SCc3ccccc3)o2)cc1,max activity,at 26 µM unless noted,15.2% [at 3 µM]
c1ccc(CSc2nnc(-c3cccnc3)o2)nc1,max activity,at 26 µM unless noted,-43.9%
FC(F)(F)Oc1cccc(CSc2nnc(-c3ccccc3)o2)c1,max activity,at 26 µM unless noted,19.6% [at 0.38 µM]
COc1ccccc1-c1nnc(SCc2ccccn2)o1,max activity,at 26 µM unless noted,-21.6%
c1ccc(COc2nnc(-c3ccccc3)o2)cc1,max activity,at 26 µM unless noted,-50.7% [at 1.6 µM]
Clc1cccc(CSc2nnc(-c3ccccc3)o2)c1,max activity,at 26 µM unless noted,-32.2% [at 0.195 µM]
c1ccc(CSc2nnc(-c3ccccn3)o2)cc1,max activity,at 26 µM unless noted,-20.9% [at 1.6 µM]
Clc1ccc(CSc2nnc(-c3ccccc3)o2)cc1,max activity,at 26 µM unless noted,-22.7% [at 0.8 µM]
O=S(=O)(Cc1ccccc1)c1nnc(-c2ccccc2)o1,max activity,at 26 µM unless noted,-24.8%
c1ccc(-c2nnc(SCc3ncco3)o2)cc1,max activity,at 26 µM unless noted,8.06% [at 0.195 µM]
CS(=O)(=O)c1ccccc1-c1nnc(SCc2ccccc2)o1,max activity,at 26 µM unless noted,22.6% [at 3 µM]
Brc1ccc(CSc2nnc(-c3ccccc3)o2)cc1,max activity,at 26 µM unless noted,32.4% [at 6 µM]
Fc1ccc(-c2nnc(SCc3ccccn3)o2)cc1,max activity,at 26 µM unless noted,-30.7% [at 1.6 µM]
Fc1ccc(Cn2cc(CSc3nnc(C4CCCC4)o3)nn2)cc1,max activity,at 26 µM unless noted,-18.5% [at 6 µM]
c1ccc(-c2nnc(SC3CCCCC3)o2)cc1,max activity,at 26 µM unless noted,-38.4%
N#Cc1ccccc1CSc1nnc(-c2ccccc2)o1,max activity,at 26 µM unless noted,22.9% [at 3 µM]
CCSc1nnc(-c2ccccc2)o1,max activity,at 26 µM unless noted,23.2% [at 12 µM]
CS(=O)(=O)c1ccc(-c2nnc(SCc3ccccc3)o2)cc1,max activity,at 26 µM unless noted,-40.3%
Fc1ccc(-c2nnc(SCc3ccccc3)o2)cc1,max activity,at 26 µM unless noted,14.5%
c1ccc(CSc2nnc(-c3cccnc3)o2)cc1,max activity,at 26 µM unless noted,-26.9% [at 0.8 µM]
c1ccc(-c2nnc(SCCN3CCOCC3)o2)cc1,max activity,at 26 µM unless noted,-7.63% [at 0.38 µM]
Fc1ccc(-c2nnc(SCc3cn(Cc4ccccc4)nn3)o2)cc1,max activity,at 26 µM unless noted,22.1% [at 3 µM]
FC(F)(F)Oc1ccccc1CSc1nnc(-c2ccccc2)o1,max activity,at 26 µM unless noted,-50.7% [at 1.6 µM]
CSc1nnc(-c2ccccc2)o1,max activity,at 26 µM unless noted,-44.9% [at 60 µM]
c1ccc(-c2nnc(SCCN3CCN(c4ccccc4)CC3)o2)cc1,max activity,at 26 µM unless noted,-48.3% [at 12 µM]
c1ccc(-c2nnc(SCCN3CCCC3)o2)cc1,max activity,at 26 µM unless noted,-61.1% [at 0.8 µM]
COc1ccccc1-c1nnc(SCc2ccccc2)o1,max activity,at 26 µM unless noted,-18.4% [at 0.195 µM]
FC(F)(F)c1cccc(-c2nnc(SCc3ccccc3)o2)c1,max activity,at 26 µM unless noted,20.7% [at 12 µM]
N#Cc1ccc(-c2nnc(SCc3ccccc3)o2)cc1,max activity,at 26 µM unless noted,15.9% [at 1.6 µM]
COc1cccc(CSc2nnc(-c3ccccc3)o2)c1,max activity,at 26 µM unless noted,25.7%
COc1ccccc1CSc1nnc(-c2ccccc2)o1,max activity,at 26 µM unless noted,-56.1% [at 6 µM]
COc1ccc(-c2nnc(SCc3ccccc3)o2)cc1,max activity,at 26 µM unless noted,-23.7% [at 6 µM]
Fc1ccc(CSc2nnc(-c3ccccc3)o2)cc1,max activity,at 0.38 µM,22%
same,max activity,at 12 µM,-25.4%
